Source: PMC12864922, “TDP-43 directly inhibits mRNA accumulation in neurites through modulation of mRNA stability”
In all, about 9,900 sequences were measured (“r (bound/input frequency ratio)”: median about 0.7, highest 2% from about 6.5 on). What follows is part of a selection rich in the highest values, with near analogues and random picks from the rest.

B1: ENSMUSG00000031028.526|Tub (ssRNA)
RNA: GGGAGUUCUACAGUCCGACGAUCGCUUCGAUAUCCGCAUGCUACUUUCUCUUUUAUGGAAAUGGCAGGUCUAUUUGCCUCAAACGUUAUGUAGAAGUAGUUCUAAGUUUAACAAGCAAUAGAGAUGACUGCUUAGCUAGGAUCUGCAGGGAGCUCUGCUCUGCAAGCACAACACCUGUCUCAUAGAUGGACAGCCUGGUUUCCCUUCUCAGCAGUCCUGGCCUCCCCUUCUCUGUAUUCCUUGCCCCAGCUACGAUAUCCUCAUGGGAUUUCAGGAUGCCAGGUGCCAUCAAAGCAUGCUUUUCUCUUGCGGUCGCACUAGUGUGGAAUUCUCGGGUGUCAAGG
B2: ENSMUSG00000061578.913|Ksr2|118:122 (ssRNA)
RNA: GGGAGUUCUACAGUCCGACGAUCGCUUCGAUAUCCGCAUGCUACAGAGACAGAUUUCCCAGAAUCCCUGGGCCACUUCUCAAUUCUACCCAUGACAGACAUGUCCCAUCCAUGAGCCCAGAUAGUCAAAGACUUCAGCACAAGGGUGUUUAGAGUAGGCACACACGAAGUAUCAAUAAGGUUAUUGAGAUGAGGAUUUAGAAAGAUCCAUGUAUAAAAGGUCUAGAAGGAUGAAGAUCUAAAACAAGAAGACUGCAUGUUAACGCUCCUGCCACUGUUGCCCCUUCCUUUACCCUUGGCAGACCUCUUGCGGUCGCACUAGUGUGGAAUUCUCGGGUGUCAAGG
B3: ENSMUSG00000061578.23|Ksr2 (ssRNA)
RNA: GGGAGUUCUACAGUCCGACGAUCGCUUCGAUAUCCGCAUGCUAGUGAUGACGUCACAGAGGCUGUCCACACCUUCGACUUGUACCCCGUUACUCAGGCACGAUCAGGGACCACUCAACUAGGACCAAACUGGGCCAGAGAGGGUCCCAUGUGUGGUGUGAAGGAGCCACAGACUGAGCACACCACCUCGGACUGUGGAGACCAAGACACAUGCCCAGUGGGCAGACUCAGACUCACACGCUGGACCAGUGUGUGCGCAUGUGUCUACACAUGGACAGGGCCAACUGCUAUCCUUCUGCCUGGACUCUUGCGGUCGCACUAGUGUGGAAUUCUCGGGUGUCAAGG
B4: ENSMUSG00000043670.121|Diras1 (ssRNA)
RNA: GGGAGUUCUACAGUCCGACGAUCGCUUCGAUAUCCGCAUGCUAUGUCUGCACACCAGGGUGGAUGGGCCCGAGGGCUGGGCCUCAGGCACCAGGCAAUAAACACAGGGCCUGCAGCAAUGCCCUGGCCACCCCGAGUACCACCUCUGGAAUAGCAGACGCCCACAGCACAAGCCCAGGACUGUCCCUUCAGGGGAGGCACACUGGAACCCUGAACUUGGAGUGUGGAGUGGCUGCCUGGACACUGCCCACCUGGACACCAGCCUUCUGCUGAGAUAGAGACCUUGGCACAGUGGCACCUCGACCUCUUGCGGUCGCACUAGUGUGGAAUUCUCGGGUGUCAAGG
B5: ENSMUSG00000042529.384|Kcnj12 (ssRNA)
RNA: GGGAGUUCUACAGUCCGACGAUCGCUUCGAUAUCCGCAUGCUACAUGCUCACCAACCUGAACUGGUCAGGCUGGAUGCUGGCCACAGACAUGAUCAGUCCGACUUGAGUCCCUGCCCUGCCCUGGUUAUGCAGGCUGUACGACGCAGUGUGCAUCAGUCUGAGGAGUCUGGUGGUAAGUAAGCCUCUGCAGCAGACCCUGUCGGAGGCCAUGGGGGCGUGUGUGUGUGUGUGUGUGUGUGUGUGUGUGUGUGUGUGUGUGUGUGUGUGUGAACAUGUGUGAGGGUGUGGAGGUCCCAGGGUGUCUCUUGCGGUCGCACUAGUGUGGAAUUCUCGGGUGUCAAGG
B6: ENSMUSG00000061578.39|Ksr2 (ssRNA)
RNA: GGGAGUUCUACAGUCCGACGAUCGCUUCGAUAUCCGCAUGCUAAGGGUCCCAUGUGUGGUGUGAAGGAGCCACAGACUGAGCACACCACCUCGGACUGUGGAGACCAAGACACAUGCCCAGUGGGCAGACUCAGACUCACACGCUGGACCAGUGUGUGCGCAUGUGUCUACACAUGGACAGGGCCAACUGCUAUCCUUCUGCCUGGACGAGCCAGCUGUGGAGUGUCCCAGCUGUGCUAUCCUGGAACACAGAACCAGGAUGGAACCAGAAACAAUACACCUGCUCCGUUGUCAAGGCUUCUACUCUUGCGGUCGCACUAGUGUGGAAUUCUCGGGUGUCAAGG
B7: ENSMUSG00000042529.382|Kcnj12 (ssRNA)
RNA: GGGAGUUCUACAGUCCGACGAUCGCUUCGAUAUCCGCAUGCUAUAAGGUGGGUUUCAUGCUCACCAACCUGAACUGGUCAGGCUGGAUGCUGGCCACAGACAUGAUCAGUCCGACUUGAGUCCCUGCCCUGCCCUGGUUAUGCAGGCUGUACGACGCAGUGUGCAUCAGUCUGAGGAGUCUGGUGGUAAGUAAGCCUCUGCAGCAGACCCUGUCGGAGGCCAUGGGGGCGUGUGUGUGUGUGUGUGUGUGUGUGUGUGUGUGUGUGUGUGUGUGUGUGUGUGAACAUGUGUGAGGGUGUGGAGCUCUUGCGGUCGCACUAGUGUGGAAUUCUCGGGUGUCAAGG
B8: ENSMUSG00000042529.385|Kcnj12 (ssRNA)
RNA: GGGAGUUCUACAGUCCGACGAUCGCUUCGAUAUCCGCAUGCUACACCAACCUGAACUGGUCAGGCUGGAUGCUGGCCACAGACAUGAUCAGUCCGACUUGAGUCCCUGCCCUGCCCUGGUUAUGCAGGCUGUACGACGCAGUGUGCAUCAGUCUGAGGAGUCUGGUGGUAAGUAAGCCUCUGCAGCAGACCCUGUCGGAGGCCAUGGGGGCGUGUGUGUGUGUGUGUGUGUGUGUGUGUGUGUGUGUGUGUGUGUGUGUGUGUGAACAUGUGUGAGGGUGUGGAGGUCCCAGGGUGUGUGUAUCUCUUGCGGUCGCACUAGUGUGGAAUUCUCGGGUGUCAAGG
B9: ENSMUSG00000042529.383|Kcnj12 (ssRNA)
RNA: GGGAGUUCUACAGUCCGACGAUCGCUUCGAUAUCCGCAUGCUAGGGUUUCAUGCUCACCAACCUGAACUGGUCAGGCUGGAUGCUGGCCACAGACAUGAUCAGUCCGACUUGAGUCCCUGCCCUGCCCUGGUUAUGCAGGCUGUACGACGCAGUGUGCAUCAGUCUGAGGAGUCUGGUGGUAAGUAAGCCUCUGCAGCAGACCCUGUCGGAGGCCAUGGGGGCGUGUGUGUGUGUGUGUGUGUGUGUGUGUGUGUGUGUGUGUGUGUGUGUGUGUGAACAUGUGUGAGGGUGUGGAGGUCCCACUCUUGCGGUCGCACUAGUGUGGAAUUCUCGGGUGUCAAGG
B10: ENSMUSG00000042529.381|Kcnj12 (ssRNA)
RNA: GGGAGUUCUACAGUCCGACGAUCGCUUCGAUAUCCGCAUGCUAUUUGGGUAAGGUGGGUUUCAUGCUCACCAACCUGAACUGGUCAGGCUGGAUGCUGGCCACAGACAUGAUCAGUCCGACUUGAGUCCCUGCCCUGCCCUGGUUAUGCAGGCUGUACGACGCAGUGUGCAUCAGUCUGAGGAGUCUGGUGGUAAGUAAGCCUCUGCAGCAGACCCUGUCGGAGGCCAUGGGGGCGUGUGUGUGUGUGUGUGUGUGUGUGUGUGUGUGUGUGUGUGUGUGUGUGUGUGAACAUGUGUGAGGGUCUCUUGCGGUCGCACUAGUGUGGAAUUCUCGGGUGUCAAGG
B11: ENSMUSG00000042529.380|Kcnj12 (ssRNA)
RNA: GGGAGUUCUACAGUCCGACGAUCGCUUCGAUAUCCGCAUGCUAUUUAAAUUUGGGUAAGGUGGGUUUCAUGCUCACCAACCUGAACUGGUCAGGCUGGAUGCUGGCCACAGACAUGAUCAGUCCGACUUGAGUCCCUGCCCUGCCCUGGUUAUGCAGGCUGUACGACGCAGUGUGCAUCAGUCUGAGGAGUCUGGUGGUAAGUAAGCCUCUGCAGCAGACCCUGUCGGAGGCCAUGGGGGCGUGUGUGUGUGUGUGUGUGUGUGUGUGUGUGUGUGUGUGUGUGUGUGUGUGUGAACAUGUGUCUCUUGCGGUCGCACUAGUGUGGAAUUCUCGGGUGUCAAGG
B12: ENSMUSG00000031028.210|Tub (ssRNA)
RNA: GGGAGUUCUACAGUCCGACGAUCGCUUCGAUAUCCGCAUGCUAAAUGUAUAAGGUUGGAAACCUUUCAGUAGGGAAUCAGGCAGUUCCCUGUUGAAAGUUGUCUGAGUUUUUGCACACCAUUCUGAUCUGAUGUGGCCUGUGCCUGGCUCCUCUAUGAGGACUUCGAGCUGUGCACAGACCUUAGCAGGACCACUGCACACUUUGUGUCUGUGUGACAGGCAGCCCAAGGGUUCUGGGGCUGGGCUUGGACACGCCCUCCAUUGGGAUGGCACCACUCAUCUGGUGGGCUUGGGAACUCCAAGCUCUUGCGGUCGCACUAGUGUGGAAUUCUCGGGUGUCAAGG
B13: ENSMUSG00000061578.1090|Ksr2 (ssRNA)
RNA: GGGAGUUCUACAGUCCGACGAUCGCUUCGAUAUCCGCAUGCUAAGCAGCCAACCAUGAAAAUAGAGGUUUGUAAUGUACAGAAGGCUGGGGGAGCUUUCAGGGGUGUGGCCAGUUAUGUACAGAUGUGAAGCUGAGGUCUGAAGGAAAUGGAGGAAGUAGGAAGAUCAGACUGGUUGAAUUAGAAGUCUGUCACUCUAGGUGCUAAGUGACCUUGGACCCAGUCAGUUCUUGGAUUUCUGUUGUAGCCCAGGCUAGCCUCGAACCCUUGAUCCUCCUGUUCCUGGUAGAGAAACAGCCACUAACUCUUGCGGUCGCACUAGUGUGGAAUUCUCGGGUGUCAAGG
B14: ENSMUSG00000043670.183|Diras1|29:33;126:130;160:164;174:183;189:196;229:233 (ssRNA)
RNA: GGGAGUUCUACAGUCCGACGAUCGCUUCGAUAUCCGCAUGCUAGACAGAAUCUGAGCCUCUUUGCUGGUCAACACAACUCUGGAGACUGUCCCCCAUGUCUGCCCUGAGUUACGGAGCCCCUGUGGUAUCUGCGAGACUGUCCAGGAGACUUGAGUGGCUCCUGGGCCACACACCCACCCAGAUGAGGGUGACUUAGAAUUCACACAUUAUGUGCCACACACACACGAUGGCACACACACUGUCUUGGGAUGGGGUGUUCUUGCACCACUUACACAUCUUAGUGAGACCACAGUGUAAGUGGCCUCUUGCGGUCGCACUAGUGUGGAAUUCUCGGGUGUCAAGG

molecular target: TDP-43 (Homo sapiens, UniProt Q13148 1-414); test: RNA Bind-n-Seq with designed 260-mer pool; 25 mM Tris-HCl, 150 mM KCl, 3 mM MgCl2, BSA (printed 500 mg/mL), 20 units/mL SUPERase IN; pH not stated; 500 nM RNA pool, 1 h, 4 C; TDP-43 5, 50, 500 nM; high values mean tight binding; conditions: protein: recombinant; tags: SBP (GST cleaved off with PreScission; pGEX-GST-SBP)
Sequence (Q13148 whole entry): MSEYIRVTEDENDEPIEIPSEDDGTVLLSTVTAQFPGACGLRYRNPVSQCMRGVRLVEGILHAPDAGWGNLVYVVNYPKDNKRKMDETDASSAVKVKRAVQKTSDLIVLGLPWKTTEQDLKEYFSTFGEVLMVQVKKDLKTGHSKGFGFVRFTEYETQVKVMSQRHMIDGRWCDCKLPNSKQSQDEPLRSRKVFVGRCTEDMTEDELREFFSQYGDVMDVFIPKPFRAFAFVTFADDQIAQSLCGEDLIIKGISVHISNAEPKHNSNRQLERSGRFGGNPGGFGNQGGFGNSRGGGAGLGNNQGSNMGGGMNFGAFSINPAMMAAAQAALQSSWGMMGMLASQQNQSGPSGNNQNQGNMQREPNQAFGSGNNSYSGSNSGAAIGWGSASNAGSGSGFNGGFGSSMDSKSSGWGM
Summary of the method: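 In 25 mM Tris-HCl, 150 mM KCl, 3 mM MgCl2, BSA and SUPERase IN, 500 nM of an in vitro-transcribed 260-nt 3′ UTR oligo pool was incubated for 1 h at 4 °C with SBP-tagged TDP-43 (5, 50 or 500 nM) captured on streptavidin beads. RNA remaining after washes was biotin-eluted, reverse transcribed, PCR-amplified and sequenced. Binding, R, is the bound-sample abundance of each oligo, normalized to mapped reads, divided by its abundance in input. Each duplicate used a separate, independent protein batch.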

Binder | binding signal
B1 | 0.219 R (bound/input frequency ratio)
B2 | 0.457 R (bound/input frequency ratio)
B3 | 0.299 R (bound/input frequency ratio)
B4 | 0.914 R (bound/input frequency ratio)
B5 | 7.66 R (bound/input frequency ratio)
B6 | 0.764 R (bound/input frequency ratio)
B7 | 6.14 R (bound/input frequency ratio)
B8 | 7.81 R (bound/input frequency ratio)
B9 | 8.12 R (bound/input frequency ratio)
B10 | 6.18 R (bound/input frequency ratio)
B11 | 7.35 R (bound/input frequency ratio)
B12 | 2.94 R (bound/input frequency ratio)
B13 | 1.34 R (bound/input frequency ratio)
B14 | 0.711 R (bound/input frequency ratio)
